According to PubChem BioAssay (NCI):
About 83,000 compounds went through this panel and 20% of them were active in at least one assay; those are over-represented in the sample as a whole.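 Each cell line was grown in a 96-well plate and treated with one concentration of compound for 48 hours. Values below 10 were considered active.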 Active and inactive are the calls of the source.

System: MDA-MB-468 breast
Test: NCI-60 one-dose screen, 48 h (100 = growth as untreated, 0 = no growth, -100 = all killed)
Details: 10 µM unless noted

Row | Structure (SMILES) | growth
1 | NNc1nnc2nc(Nc3ccccc3)nc(Nc3ccc(S(N)(=O)=O)cc3)n12 | 126% (inactive)
2 | COc1cc(Nc2ccnc(N3CCN(c4ccnc5cc(Cl)ccc45)CC3)n2)cc(OC)c1 | -0.859% (active)
3 | O=C(O)c1ccc(-n2cc(/C=N/Nc3ccc(Cl)cc3)c(-c3ccc(F)c(F)c3)n2)cc1 | 83.2% (inactive)
4 | CCCc1cc(C(N)=S)ccn1 | 102% (inactive)
5 | O=c1cc(C2NNC(=S)N2)c2ccc3ccccc3c2o1 (stereo not given) | 128% (inactive)
6 | O=c1[nH]cc(Cl)cc1O | 108% (inactive)
7 | CC(=O)Nc1ccc(S(=O)(=O)N2C(=O)CCC2C(=O)Nc2ccccc2)cc1 (stereo not given) | 40.3% (inactive)
8 | CN(C)C(=O)Oc1cccc([N+](C)(C)C)c1 | 102% (inactive)
9 | CCOc1cccc(NC2=C(Br)C(=O)C(C)=C(C)C2=O)c1 | -65.7% (active)
10 | CCN1CCN(CC(=O)Nc2nc3ccc(NCc4ccc(F)cc4)cc3s2)CC1 | 86.1% (inactive)
11 | C[C@@H]1C(=O)N(C[C@H](Cc2ccccc2)NC(=O)OCc2ccccc2)[C@]1(Cc1ccccc1)C(=O)OC(C)(C)C | 46.7% (inactive)
12 | C/C(=N\NC(=O)CSc1nc2sc3c(c2c(=O)n1-c1ccccc1)CCC(C)C3)c1ccc(Cl)cc1 (stereo not given) | -28% (active)
13 | O=C1/C(=C\c2ccc(Cl)cc2)CN(C(=S)Nc2ccccc2)C/C1=C\c1ccc(Cl)cc1 | -64.4% (active)
14 | CCN(CC)C(=O)/C=C(/C)c1ccccc1 | 87.6% (inactive)
15 | Cc1ccc(-c2nnc(SCc3ccc(O)c4ncccc34)n2-c2ccccc2)cc1 | 9.08% (active)
16 | CS(=O)CC(=N\O)/C(CS(C)=O)=N\O (stereo not given) | 104% (inactive)
17 | O=c1[nH]nc(-c2ccc(Br)cc2)c2sc(NC(=S)Nc3ccc(Cl)cc3)nc12 | 110% (inactive)
18 | CCN(CC)c1ccc(/C=C/C=C2\NC(=O)NC2=O)cc1 | -5.35% (active)
19 | NC(N)=Nc1ccc(Oc2cccc(NC(N)=Nc3ccc(Br)c(C(F)(F)F)c3)c2)cc1 | 4.68% (active)
20 | COc1ccc(-c2nc3ccc(-c4nc5ccc(N6CCN(C)CC6)cc5[nH]4)cc3[nH]2)cc1OC | -30.1% (active)

Row | Structure (SMILES) | growth
21 | COc1cc2ccccc2cc1C(=O)NC(=S)Nc1ccc(-c2nc3ccccc3[nH]2)cc1 | 90.2% (inactive)
22 | C(=C\c1ccccc1)/CN1CCN(C(c2ccccc2)c2ccccc2)CC1 | 89.6% (inactive)
23 | COc1ccc2nc(C)cc(Nc3ccc(Cl)cc3)c2c1 | 87.2% (inactive)
24 | COc1ccc(Cc2nc(C#N)c(N3CCN(c4ccc(F)cc4)CC3)o2)cc1 | 78% (inactive)
25 | CNC(=O)c1cc(Oc2ccc(NC(=O)c3nc(S(C)(=O)=O)n(C)c3-c3ccc(F)cc3)cc2)ccn1 | 79.1% (inactive)
26 | O=C(CSc1nnc(-c2ccc3nc(-c4ccccc4)[nH]c3c2)o1)Nc1ccc(C(=O)/C=C/c2ccccc2)cc1 | 112% (inactive)
27 | O=CN1N=C(c2ccc3c(c2)OCO3)CC1c1cccc(Nc2ccnc3cc(C(F)(F)F)ccc23)c1 (stereo not given) | 47.1% (inactive)
28 | CC(Nc1ncnc2ccc(-c3cnc4cnccn34)cc12)c1ccccc1 (stereo not given) | -21% (active)
29 | Cc1ccc(/C=C(\C#N)n2nnc3cc(F)c(F)cc32)cc1 | 17.3% (inactive)
30 | O=C1CC(=O)N(C(=O)c2nn(-c3ccc(Cl)cc3)cc2O)N1 | 62.4% (inactive)
31 | O=c1[nH]cc(/C=N\Nc2ccccc2)c(=O)[nH]1 | 90.7% (inactive)
32 | O=C(Nc1cccc(-n2cc(-c3ccncc3)c(-c3ccc(O)c(Cl)c3)n2)c1)Nc1ccc(Cl)c(Cl)c1 | 27.3% (inactive)
33 | c1c2c(cc3c1OCO3)Cc1cc3c(cc1Cc1cc4c(cc1C2)OCO4)OCO3 | 106% (inactive)
34 | CC(C)n1c(/C=C/[C@@H](O)C[C@@H](O)CC(=O)O)c(-c2ccc(F)cc2)c2ccccc21 | 81.7% (inactive)
35 | Cc1cccc2ccccc12 | 103% (inactive)
36 | O=C(Nc1ccc(-n2ccc3c(NC(=O)c4ccccc4)nccc32)cc1)c1cccc(C(F)(F)F)c1 | 16.8% (inactive)
37 | C/C(=N\Nc1cc(C)c2cc(C)ccc2n1)c1ccccn1 | -69% (active)
38 | COc1cccc(C(Cc2ccccc2)Nc2ccccc2)c1OC (stereo not given) | 111% (inactive)
39 | C=CCn1c(C)nc2ccc(Nc3nc(Nc4ccc(F)cc4)nc4ccccc34)cc21 | 49.3% (inactive)
40 | CCCCCCCC/C=C/CCCCCCCC1=NC(C)(C)CN1CCO | -64.5% (active)
